Data: PubChem BioAssay (Tox21)
Where “and” joins values, the source holds several entries; their conditions need not be identical. Identical values can stand only once. Records with an inconclusive call do not appear. Where a call stands in place of a potency, no number is given. Some compounds were tested as several samples or in several runs, with calls that do not always agree. Calls of active or inactive are those of the source. Unless noted, the call rests on the fitted dose curve.

Legend:
[1] = Nuclear factor erythroid 2-related factor 2/antioxidant responsive element (Nrf2/ARE) small molecule agonists: qHTS cell viability counter screen in human keratinocytes (AID 1919968; active means well fitted curve in the direction sought with a large enough effect in the repeat runs; an effect the other way counts as inactive or inconclusive; further: nearly all actives have a fitted effect of over 55% in size)
In short: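 Measured as CellTiter-Fluor fluorescence, this readout tracks cytotoxicity in the same wells as the ARE-luciferase screen. HaCaT reporter cells (1,500/well) received compounds after a 5 h pre-incubation and were exposed for 23 h.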

[2] = Nuclear factor erythroid 2-related factor 2/antioxidant responsive element (Nrf2/ARE) small molecule agonists: luciferase reporter gene qHTS assay in human keratinocytes (AID 1919969); further: nearly all actives have a fitted effect of over 35% in size; further: potency means the concentration at half of the fitted maximal effect
[3] = target: Gonadotropin-releasing hormone receptor (Homo sapiens) (UniProt P30968); test: Human gonadotropin-releasing hormone receptor (GnRHR) small molecule agonists, calcium flux assay in GnRHR-HEK293 cells (AID 1920063); further: nearly all actives have a fitted effect of over 35% in size
In short: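 Fluorescence kinetics (480 nm excitation, 540 nm emission; 3 min, 1 s steps) report calcium mobilisation in human GnRHR-HEK293 cells in agonist mode. Dye incubation: 1 h, 37 C.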

[4] = target: KiSS-1 receptor (Homo sapiens) (UniProt Q969F8); test: Human kisspeptin (KISS1R) small molecule agonists, calcium flux assay in KISS1R-HEK293 cells (AID 1920064; active means well fitted curve in the direction sought with a large enough effect in the repeat runs; an effect the other way counts as inactive or inconclusive)
In short: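 Measures KISS1R agonism through calcium-sensitive dye fluorescence in stably transfected HEK293 cells, read for 3 min after pin-tool compound delivery; 15-point titrations in triplicate.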

[5] = G protein-coupled receptor (GPCR) small molecule agonists, calcium flux assay: HEK293 wild type cell line counter screen (AID 1920065)
In short: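 Readout: fluorescence at 480 nm excitation/540 nm emission, sampled at 1 s intervals for 3 min. Cells had been cultured 18 h, then dye-loaded 1 h at 37 C before compound or ATP addition.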

[6] = p53 small molecule agonists, cell-based qHTS assay with human liver microsomes (AID 1963577);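 further: p53 response element beta-lactamase reporter cells with liver microsomes plus NADPH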
In short: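 Metabolically competent format: test substances, human liver microsomes and NADPH (both 0.5 mg/mL final) incubated with p53RE-bla cells 16 h at 37 C. Beta-lactamase reporter signal then quantified by fluorescence.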

[7] = p53 small molecule agonists, cell-based qHTS assay with rat liver microsomes (AID 1963578)
In short: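 Each plate received p53RE-bla cells, then compound, then rat liver microsomes and NADPH (both 0.5 mg/mL final). Plates were held 16 h at 37 C, and beta-lactamase activity was detected with LiveBLAzer over 2 h.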

[8] = p53 small molecule agonists, cell-based qHTS assay with human liver microsomes: qHTS cell viability counter screen (AID 1963579); further: nearly all actives have a fitted effect of over 45% in size; further: potency means the concentration at half of the fitted maximal effect
In short: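 Tox21 library compounds, delivered from DMSO stocks, were tested on p53RE-bla cells together with 0.5 mg/mL human liver microsomes and 0.5 mg/mL NADPH (final) over 16 h at 37 C; CellTiter-Glo luminescence served as the cytotoxicity measure.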

[9] = p53 small molecule agonists, cell-based qHTS assay with rat liver microsomes: qHTS cell viability counter screen (AID 1963580); further: nearly all actives have a fitted effect of over 45% in size; further: potency means the concentration at half of the fitted maximal effect
In short: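 Intracellular ATP, by CellTiter-Glo luminescence, defines viability. HCT-116 p53RE-bla cells, 4,000 per well, were compound-treated in the presence of rat liver microsomes and NADPH for 16 h at 37 C.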

[10] = p53 small molecule agonists, cell-based qHTS assay: qHTS cell viability counter screen (AID 1963581); further: nearly all actives have a fitted effect of over 45% in size
In short: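 In the same plates used for the p53 bla reporter, HCT-116 cells given compounds for 16 h at 37 C received CellTiter-Glo; luminescence was recorded 30 min later at room temperature.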

[11] = p53 small molecule agonists, cell-based qHTS assay (AID 1963582; active means well fitted activation curve with a large enough effect in the signal ratio in the repeat runs, not every such curve was filed as active; the % refers to the signal ratio)
In short: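 Compounds are pin-transferred in DMSO onto p53RE-bla cells and incubated 16 h at 37 C. The B/G FRET beta-lactamase substrate is then applied for 2 h at RT and fluorescence recorded.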

[12] = target: 5-hydroxytryptamine receptor 2A (Homo sapiens) (UniProt P28223); test: 5-hydroxytryptamine receptor 2A (HTR2A) small molecule antagonists, cell-based qHTS assay (AID 1963586); further: nearly all actives have a fitted effect of over 45% in size
In short: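 Antagonist-mode intracellular calcium assay: DOI (4 nM) added after 5 min compound pre-incubation at room temperature to dye-loaded HTR2A-CHO cells. Fluorescence followed for 3 min, sampled every second.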

[13] = target: 5-hydroxytryptamine receptor 2A (Homo sapiens) (UniProt P28223); test: 5-hydroxytryptamine receptor 2A (HTR2A) small molecule agonists, cell-based qHTS assay (AID 1963587); further: nearly all actives have a fitted effect of over 30% in size
In short: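 Kinetic calcium-flux fluorescence (2 min, 1 sec intervals) after compound addition in agonist mode. HTR2A-CHO cells were cultured 18 h, then dye-loaded 1 h at 37 C.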

[14] = target: Muscarinic acetylcholine receptor M1 (Homo sapiens) (UniProt P11229); test: Cholinergic receptor muscarinic 1 (CHRM1) small molecule antagonists, cell-based qHTS assay (AID 1963588); further: nearly all actives have a fitted effect of over 40% in size; further: potency means the concentration at half of the fitted maximal effect
In short: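 CHRM1-CHO calcium-flux assay, antagonist mode. Cells were seeded 18 h, dye-loaded 1 h at 37 C and given compound for 5 min at RT, then acetylcholine was added at 50nM. FDSS fluorescence was read 3 min; 15 concentrations, three runs.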

[15] = target: Muscarinic acetylcholine receptor M1 (Homo sapiens) (UniProt P11229); test: Cholinergic receptor muscarinic 1 (CHRM1) small molecule agonists, cell-based qHTS assay (AID 1963589); further: nearly all actives have a fitted effect of over 35% in size
In short: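 Each compound was tested at 15 concentrations across three independent runs on dye-loaded CHO cells stably expressing human CHRM1, reading intracellular calcium fluorescence kinetically at 1 sec intervals.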

[16] = cAMP Responsive Elements (CRE) small molecule agonists, cell-based qHTS assay (AID 1963590)
In short: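 Cell line: CRE-bla HEK 293T; medium DMEM/10% dialyzed FBS/0.1 mM NEAA/1 mM pyruvate/25 mM HEPES; 3 h compound exposure; beta-lactamase FRET readout after 2 h substrate loading at RT.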

[17] = cAMP Responsive Elements (CRE) small molecule antagonists, cell-based qHTS assay (AID 1963591; active means well fitted inhibition curve with a large enough effect in the signal ratio in the repeat runs, not every such curve was filed as active; the % refers to the signal ratio)
In short: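 Inhibition of NKH477-driven (0.25 uM final) CRE-beta-lactamase signal in HEK293T cells, 3 h compound exposure at 37 °C, detected by FRET substrate fluorescence.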

[18] = target: D(2) dopamine receptor (Homo sapiens) (UniProt P14416); test: Dopamine D2 receptor (DRD2) small molecule agonists, cell-based qHTS assay (AID 1963594); further: nearly all actives have a fitted effect of over 35% in size
In short: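 cAMP accumulation in DRD2-HEK293 cells measured by HTRF after 1 h detection; compounds added 10 min before NKH477 (200nM […]) forskolin-analogue stimulation, 30 min at room temperature, with Ro20-1724 present at 0.1 mM final.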

[19] = target: D(2) dopamine receptor (Homo sapiens) (UniProt P14416); test: Dopamine D2 receptor (DRD2) small molecule antagonists, cell-based qHTS assay (AID 1963595; active means well fitted inhibition curve with a large enough effect in the signal ratio in the repeat runs, with a control signal flat; the % refers to the signal ratio)
In short: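 HEK293 cells stably expressing DRD2, preincubated with 0.1 mM Ro20-1724 and compounds 10 min, were stimulated with 200 nM NKH477 plus 12 nM quinpirole for 30 min at room temperature; cAMP measured by HTRF (665/620 nm).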

[20] = target: Beta-2 adrenergic receptor (Homo sapiens) (UniProt P07550); test: Adrenergic beta2 receptor (ADRB2) small molecule antagonists, cell-based qHTS assay (AID 1963592); further: nearly all actives have a fitted effect of over 50% in size; further: potency means the concentration at half of the fitted maximal effect
In short: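 Cells (CHO, stable ADRB2 overexpression) incubated 18-20hr at 37C; compounds added from DMSO; agonist mix (1nM isoproterenol, 100uM IBMX, 25uM Ro-20-1724) added; 0.5hr RT; d2-cAMP and anti-cAMP-cryptate added; 1hr RT; 665/615 nm read.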

Beta-2 adrenergic receptor (Homo sapiens), sequence (P07550 whole entry, looked up): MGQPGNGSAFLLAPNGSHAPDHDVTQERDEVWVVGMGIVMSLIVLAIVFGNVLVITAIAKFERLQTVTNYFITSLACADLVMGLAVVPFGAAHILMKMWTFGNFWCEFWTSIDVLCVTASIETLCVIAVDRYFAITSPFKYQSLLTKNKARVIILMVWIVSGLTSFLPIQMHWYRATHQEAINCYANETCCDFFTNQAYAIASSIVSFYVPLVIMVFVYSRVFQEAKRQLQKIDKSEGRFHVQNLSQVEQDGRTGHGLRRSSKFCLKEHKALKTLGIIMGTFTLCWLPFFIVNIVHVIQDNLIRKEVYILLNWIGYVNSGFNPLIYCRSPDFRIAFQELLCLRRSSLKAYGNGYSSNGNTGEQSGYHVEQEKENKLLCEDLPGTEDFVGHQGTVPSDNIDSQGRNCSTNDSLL
KiSS-1 receptor (Homo sapiens), sequence (Q969F8 whole entry, looked up): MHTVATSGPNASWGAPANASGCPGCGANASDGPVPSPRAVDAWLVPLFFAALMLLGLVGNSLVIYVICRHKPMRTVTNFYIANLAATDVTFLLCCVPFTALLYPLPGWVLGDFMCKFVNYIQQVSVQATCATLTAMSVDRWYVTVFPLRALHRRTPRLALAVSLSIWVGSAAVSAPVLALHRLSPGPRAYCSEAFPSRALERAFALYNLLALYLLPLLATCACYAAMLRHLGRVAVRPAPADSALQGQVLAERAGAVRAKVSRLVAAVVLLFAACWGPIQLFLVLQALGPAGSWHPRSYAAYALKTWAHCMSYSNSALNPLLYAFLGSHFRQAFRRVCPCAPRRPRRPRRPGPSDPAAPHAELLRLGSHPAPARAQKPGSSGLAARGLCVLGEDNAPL
Gonadotropin-releasing hormone receptor (Homo sapiens), sequence (P30968 whole entry, looked up): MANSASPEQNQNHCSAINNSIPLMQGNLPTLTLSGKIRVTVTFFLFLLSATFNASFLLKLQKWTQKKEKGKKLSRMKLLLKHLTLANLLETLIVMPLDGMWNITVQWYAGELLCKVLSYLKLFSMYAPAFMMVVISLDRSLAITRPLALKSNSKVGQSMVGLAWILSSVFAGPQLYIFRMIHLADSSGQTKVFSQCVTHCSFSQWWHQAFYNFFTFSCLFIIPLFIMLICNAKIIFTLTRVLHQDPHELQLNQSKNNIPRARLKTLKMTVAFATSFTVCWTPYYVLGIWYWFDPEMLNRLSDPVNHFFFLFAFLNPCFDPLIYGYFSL
D(2) dopamine receptor (Homo sapiens), sequence (P14416 whole entry, looked up): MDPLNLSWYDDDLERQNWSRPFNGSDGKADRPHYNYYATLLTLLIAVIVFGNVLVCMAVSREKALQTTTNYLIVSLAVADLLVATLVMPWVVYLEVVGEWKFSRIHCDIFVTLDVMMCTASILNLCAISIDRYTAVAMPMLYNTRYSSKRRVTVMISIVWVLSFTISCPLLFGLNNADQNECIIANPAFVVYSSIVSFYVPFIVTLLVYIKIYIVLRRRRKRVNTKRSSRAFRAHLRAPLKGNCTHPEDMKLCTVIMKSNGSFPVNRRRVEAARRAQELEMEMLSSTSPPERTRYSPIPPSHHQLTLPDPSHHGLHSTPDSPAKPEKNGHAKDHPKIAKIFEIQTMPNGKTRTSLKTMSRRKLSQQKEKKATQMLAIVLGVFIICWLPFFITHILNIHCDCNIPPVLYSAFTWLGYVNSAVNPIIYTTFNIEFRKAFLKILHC
5-hydroxytryptamine receptor 2A (Homo sapiens), sequence (P28223 whole entry, looked up): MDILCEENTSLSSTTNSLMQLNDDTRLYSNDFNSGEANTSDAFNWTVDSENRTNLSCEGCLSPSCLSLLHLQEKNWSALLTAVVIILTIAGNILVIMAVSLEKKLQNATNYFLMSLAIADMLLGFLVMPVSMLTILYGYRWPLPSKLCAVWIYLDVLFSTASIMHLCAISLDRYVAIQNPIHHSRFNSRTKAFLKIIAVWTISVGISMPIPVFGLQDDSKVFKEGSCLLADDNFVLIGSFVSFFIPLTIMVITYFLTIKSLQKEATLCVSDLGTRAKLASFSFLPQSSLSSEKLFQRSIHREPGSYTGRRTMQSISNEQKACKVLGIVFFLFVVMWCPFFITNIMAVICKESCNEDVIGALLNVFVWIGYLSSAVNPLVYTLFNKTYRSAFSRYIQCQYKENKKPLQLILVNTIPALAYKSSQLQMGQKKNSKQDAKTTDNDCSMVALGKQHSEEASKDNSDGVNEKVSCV
Muscarinic acetylcholine receptor M1 (Homo sapiens), sequence (P11229 whole entry, looked up): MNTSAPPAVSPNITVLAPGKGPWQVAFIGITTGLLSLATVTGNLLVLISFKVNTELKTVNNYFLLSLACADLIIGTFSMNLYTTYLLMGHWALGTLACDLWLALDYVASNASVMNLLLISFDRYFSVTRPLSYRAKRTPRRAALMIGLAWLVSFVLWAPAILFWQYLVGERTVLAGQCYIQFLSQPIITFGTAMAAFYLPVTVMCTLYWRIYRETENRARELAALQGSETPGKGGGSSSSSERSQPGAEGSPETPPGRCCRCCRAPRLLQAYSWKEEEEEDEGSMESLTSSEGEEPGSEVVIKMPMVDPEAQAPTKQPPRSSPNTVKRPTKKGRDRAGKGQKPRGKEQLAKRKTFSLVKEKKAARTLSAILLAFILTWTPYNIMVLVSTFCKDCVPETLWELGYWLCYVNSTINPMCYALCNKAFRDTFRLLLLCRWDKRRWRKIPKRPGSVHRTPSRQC

Row | SMILES | Potency [1] | Potency [2] | Potency [3] | Potency [4] | Potency [5] | Potency [6] | Potency [7] | Potency [8] | Potency [9] | Potency [10] | Potency [11] | Potency [12] | Potency [13] | Potency [14] | Potency [15] | Potency [16] | Potency [17] | Potency [18] | Potency [19] | Potency [20]
1 | CC(C)=O | inactive | inactive | inactive | inactive | inactive | inactive | inactive | inactive | inactive | inactive | inactive | inactive | inactive | inactive | inactive | inactive | inactive | inactive | inactive | –
2 | COc1cccc(OC)c1O | inactive | inactive | inactive | inactive | inactive | inactive | inactive | inactive | inactive | inactive | inactive | inactive | inactive | inactive | inactive | inactive | inactive | inactive | inactive | inactive
3 | CCc1cnc(C(=O)O)c(C(=O)O)c1 | inactive | inactive | inactive | inactive | inactive | inactive | inactive | inactive | inactive | inactive | inactive | inactive | inactive | inactive | inactive | – | inactive | inactive | – | inactive
4 | CNC(=O)Nc1ccc(Cl)c(Cl)c1 | inactive | inactive | inactive | inactive | inactive | inactive | inactive | inactive | inactive | inactive | inactive | inactive | inactive | inactive | inactive | – | inactive | inactive | inactive | inactive
5 | CN(C(=O)c1c(O)c2ccccc2n(C)c1=O)c1ccccc1 | inactive | inactive | inactive | inactive | inactive | inactive | inactive | inactive | inactive | inactive | inactive | inactive | inactive | inactive | inactive | – | inactive | inactive | inactive | inactive
6 | CCC(C)(C)C1CCC(OC)CC1 (centres undefined) | inactive | inactive | inactive | inactive | inactive | inactive | inactive | inactive | inactive | inactive | inactive | inactive | inactive | inactive | inactive | – | inactive | inactive | inactive | inactive
7 | C=CC(C)(O)CC/C=C(\C)CCC=C(C)C (centres undefined) | inactive | inactive | inactive | inactive | inactive | inactive | inactive | inactive | inactive | inactive | inactive | inactive | inactive | inactive | inactive | inactive | – | inactive | inactive | inactive
8 | CCCN1CCCC[C@H]1C(=O)Nc1c(C)cccc1C | inactive | inactive | inactive | inactive | inactive | inactive | inactive | inactive | inactive | inactive | inactive | inactive | inactive | inactive | inactive | inactive | inactive | inactive | inactive | inactive
9 | O=c1[nH]c(=O)c2cn[nH]c2[nH]1 | inactive | inactive | inactive | inactive | inactive | inactive | inactive | inactive | inactive | inactive | inactive | inactive | inactive | inactive | inactive | inactive | – | inactive | inactive | inactive
10 | CCN(CC)c1ccc(C=O)c(O)c1 | inactive | inactive | inactive | inactive | inactive | inactive | inactive | inactive | inactive | inactive | inactive | inactive | inactive | inactive | inactive | – | inactive | inactive | inactive | inactive
11 | NCCO | inactive | inactive and 27.3 µM (active) | inactive | inactive | inactive | inactive | inactive | inactive and 36.3 µM (active) | inactive and 32.4 µM (active) | inactive | inactive | inactive | inactive | 18.8 µM (active) | inactive | inactive | – | inactive | inactive | inactive
12 | Nc1ncnc2c1ncn2Cc1c(F)cccc1Cl | inactive | inactive | inactive | inactive | inactive | inactive | inactive | inactive | inactive | inactive | inactive | inactive | inactive | inactive | inactive | inactive | – | – | – | inactive
13 | CC(C)(C)NCC(O)COc1ccccc1OCC1CCCO1 (centres undefined) | inactive | inactive | inactive | inactive | inactive | inactive | inactive | inactive | inactive | inactive | inactive | inactive | inactive | inactive | inactive | inactive | inactive | – | inactive | 0.0266 µM (active)
14 | N[C@H]1C(O)O[C@H](CO)[C@@H](O)[C@@H]1O (some centres undefined) | inactive | inactive | inactive | inactive | inactive | inactive | inactive | inactive | inactive | inactive | inactive | inactive | inactive | inactive | inactive | inactive | inactive | – | inactive | –
